# Results filed as inconclusive are left out. Activity calls are given as the source filed them. How the source made its calls: active means hit-call score of the fitted dose curve at least 0.9, where 1 is the maximum; inconclusive means response in the unintended direction; inactive means score below 0.9.
# Biological target: human Akt2 (PKBbeta) AGC Kinase, AKT2 (gene 208) (UniProt P31751)
# Assay: ERF_FR_ENZ_hAKT2: Eurofins (ERF) Enzymatic Radiometric [Km ATP] KinaseProfiler LeadHunter Assay for human Akt2 (PKBbeta) AGC Kinase
# Description: ERF_FR_ENZ_hAKT2 is a biochemical, single-readout assay that uses extracted gene-proteins in a cell-free assay. Measurements were taken 0.5 hour after chemical dosing in a 96-well plate. See Akt2 (PKBbeta) Human AGC Kinase Enzymatic LANCE Assay [Km ATP], Cerep.ERF_FR_ENZ_hAKT2 is an assay component calculated from the ERF_FR_ENZ_hAKT2 assay. It is designed to measure enzyme activity using a type of enzyme reporter as detected by fluorescence intensity with LANCE technology.Data from the assay component ERF_FR_ENZ_hAKT2 was analyzed at the assay endpoint, ERF_FR_ENZ_hAKT2, in the positive analysis fitting direction relative to DMSO as the negative control and baseline of activity. Using a type of enzyme reporter, loss-of-signal activity can be used to understand changes in enzymatic activity as they relate to gene AKT2. To generalize the intended target to other relatable targets, this assay endpoint is annotated to the kinase intended target family, where the subfamily is serine/threonine kinase.
# PKBb (h) is incubated with 8 mM MOPS pH 7.0, 0.2 mM EDTA, 30 uM […], 10 mM MgAcetate and [g- 33P]-ATP (specific activity and concentration as required). The reaction is initiated by the addition of the Mg/ATP mix. After incubation for 40 minutes at room temperature, the reaction is stopped by the addition of phosphoric acid to a concentration of 0.5%. […]
# human Akt2 (PKBbeta) AGC Kinase, AKT2 (gene 208), sequence (P31751 whole entry, looked up): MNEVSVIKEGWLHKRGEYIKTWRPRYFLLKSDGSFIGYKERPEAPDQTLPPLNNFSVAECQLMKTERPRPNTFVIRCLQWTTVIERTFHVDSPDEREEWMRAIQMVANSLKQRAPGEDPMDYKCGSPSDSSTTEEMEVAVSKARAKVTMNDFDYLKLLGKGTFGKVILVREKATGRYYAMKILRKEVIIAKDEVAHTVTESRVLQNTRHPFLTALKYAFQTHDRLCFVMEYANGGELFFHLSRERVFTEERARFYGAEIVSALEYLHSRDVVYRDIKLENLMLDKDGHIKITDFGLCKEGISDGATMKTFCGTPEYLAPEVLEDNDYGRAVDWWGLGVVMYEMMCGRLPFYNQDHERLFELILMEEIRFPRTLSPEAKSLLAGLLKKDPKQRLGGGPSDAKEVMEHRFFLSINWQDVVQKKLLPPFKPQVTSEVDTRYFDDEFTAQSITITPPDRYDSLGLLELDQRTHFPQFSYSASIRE
row,Structure (SMILES),outcome
1,Oc1ccc(O)cc1,inactive
